Source: PubChem BioAssay
Rows were chosen to be rich in hits. Some 7.4% of all compounds tested hit in one or more screens of this group.
ELG1 genotoxic: genotoxicity induction in ELG1-luciferase HEK293T cells | HEK293T ELG1-luciferase reporter, luminescence, 16 h | Potency, µM (doses to about 46 µM), hits mostly activators | 1.3% of 330,000 active | AID 504466; further: nearly all actives have a fitted effect of over 60% in size
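After overnight (16 hr) compound treatment at 37 °C, ELG1-luciferase HEK293T cells were lysed with ONE-Glo; luminescence quantified 30 min later at room temperature.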
FLuc modulator: counter-screen for miR-21 project: firefly luciferase inhibitors or activators; Potency, µM (highest dose often 57.5 µM), hits mostly inhibitors; 6.9% of 360,000 active; purified FLuc, Km substrates, luminescence inhibition; P08659; further: nearly all actives have a fitted effect of over 55% in size
Target sequence (P08659 whole entry, looked up): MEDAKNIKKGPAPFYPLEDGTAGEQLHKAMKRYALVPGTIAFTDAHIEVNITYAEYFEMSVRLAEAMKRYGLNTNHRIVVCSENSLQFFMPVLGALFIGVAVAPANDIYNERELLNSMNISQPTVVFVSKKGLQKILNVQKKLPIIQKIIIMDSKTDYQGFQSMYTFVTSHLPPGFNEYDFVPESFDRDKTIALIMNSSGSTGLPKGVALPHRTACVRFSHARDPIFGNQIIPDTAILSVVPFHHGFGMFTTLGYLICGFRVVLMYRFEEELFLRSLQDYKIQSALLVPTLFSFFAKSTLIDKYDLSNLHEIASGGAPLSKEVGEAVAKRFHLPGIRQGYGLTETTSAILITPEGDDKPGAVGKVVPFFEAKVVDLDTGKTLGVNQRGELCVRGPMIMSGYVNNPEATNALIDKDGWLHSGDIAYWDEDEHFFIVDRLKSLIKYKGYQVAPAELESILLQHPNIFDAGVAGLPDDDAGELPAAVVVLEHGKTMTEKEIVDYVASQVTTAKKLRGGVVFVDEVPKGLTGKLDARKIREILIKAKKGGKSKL
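Biochemical qHTS of compounds, final roughly 60 µM downward over six points, against 10 nM purified firefly luciferase using Km concentrations of substrates (10 uM D-luciferin, 10 uM ATP) in Tris acetate pH 7.5 buffer; luminescence output.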
SMN2 splice enh: SMN2 splice variant enhancement | HEK293 SMN2-luciferase splicing reporter, luminescence, 30-36 h | Potency, µM (top dose mostly 46.1 µM), hits mostly activators | 2.8% of 210,000 active | AID 1458; further: nearly all actives have a fitted effect of over 55% in size
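HEK293 cells carry an SMN2 minigene-luciferase reporter in which exon 7 inclusion puts luciferase in frame. Cells were seeded at 2000 cells/well, attached for 10-12 hours, then exposed to compounds for 30-36 hours at 37C before ONE-Glo luminescence.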
Rab9 promoter act: activators of Rab9 promoter | Potency, µM (doses to about 9.22 µM), hits mostly activators | AID 485297 | Huh7 Rab9 promoter-luciferase reporter, luminescence, 24 h | 2.8% of 320,000 active; further: nearly all actives have a fitted effect of over 60% in size
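Luminescence from Amplite-detected luciferase (10 minutes, ambient) reports Rab9 promoter activation. Before that, stable Rab9-luciferase Huh7 cells (1500/well, reduced-serum OP-MEM I plus 10% FBS) were exposed to compound for 24 hours at 37C.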
NPC1 promoter act: activates the NPC1 promoter. Huh7 NPC1 promoter luciferase reporter, 24 h. Potency, µM (series often up to 9.22 µM), hits mostly activators. 2.4% of 320,000 active. AID 485313; further: nearly all actives have a fitted effect of over 60% in size
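Stably transfected Huh7 (NPC1 promoter→luciferase), 1500 cells/well in Opti-MEM + 10% FBS, 2 h settle, then compound 24 h at 37 °C. Luminescence after 10 min with Amplite reagent.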
A number is an active result; n = inactive; u = inconclusive; x = no result shown; [ ] = another dose, or the depositor's remark. The call rests on the fitted dose curve; in most records, active means well fitted curve in the direction sought with a large enough effect; inconclusive means small, poorly fitted or top-dose-only effect, or another doubt; inactive means no such curve, though single readings can be large; an effect the other way counts as inactive or inconclusive.

SMILES	ELG1 genotoxic	FLuc modulator	SMN2 splice enh	Rab9 promoter act	NPC1 promoter act
COc1cc(/C=C2/C(=O)NN(c3ccc(Cl)cc3)C2=O)ccc1OC(=O)c1ccco1	n	24µM	n	n	n
Clc1ccc(-c2ccn[nH]2)cc1	n	u	n	n	n
Cc1ccc(-c2cc(C(=O)Nc3cccnc3)c3ccccc3n2)s1	n	9.53µM	x	n	n
NC(=O)CSc1nnc(-c2ccc3c(c2)OCO3)o1	u	15.1µM	12.6µM	2.51µM	2.82µM
COc1ccc(N=NC2C(=O)N(c3ccccc3)N=C2C)cc1 (stereo not drawn)	n	19µM	x	n	n
Cc1cccc(N2CCN(c3ncnc4c3nc3n4CCCCC3)CC2C)c1 (stereo not drawn)	x	n	x	x	x
CNC[C@@H]1Oc2ccc(NS(=O)(=O)c3ccc(Cl)cc3)cc2C(=O)N([C@H](C)CO)C[C@@H]1C	n	x	x	x	x
Cc1cccc(Nc2nc(-c3ccccc3)c(C(=O)Nc3cccnc3)s2)c1	n	16.9µM	n	n	n
CC1Cc2c([nH]c3ccccc23)C(=O)N1 (stereo not drawn)	n	n	x	n	n
Oc1ccc2ccccc2c1CNc1ccc(Br)cn1	n	24µM	x	n	n
COc1cc(C)c(C(=O)Oc2cc(C)c(C(=O)O)c(O)c2)c(O)c1	n	19µM	x	n	n
Cc1ccc(NC(=O)C(=S)NCc2ccco2)cc1	u	6µM	n	2.8µM	u
CCCCNC(=O)/C(C#N)=C/c1cccnc1	n	n	5.01µM	n	n
COc1ccc(-c2noc(-c3ccc(Br)o3)n2)cc1OC	u	n	n	n	n
COc1cc(SC)ccc1C(=O)Nc1ccc(Cl)cn1	u	0.076µM	x	0.89µM	0.89µM
Cc1cccnc1NC(=S)NC(=O)c1cccs1	u	13µM	3.2µM	3.5µM	u
Fc1ccc(/C=N/n2c(-c3cccs3)n[nH]c2=S)cc1	n	n	n	n	n
O=C(Nc1ccc2c(c1)N(C1CCCC1)C(=O)c1ccccc1S2)c1ccc(F)cc1	x	n	x	x	x
COc1ccc2c(c1)nc(SCC(O)c1ccccc1)n2C (stereo not drawn)	n	u	n	n	n
Cc1ccc(-n2ncc(C(=O)NCCCN3CCCCC3)c2C2CCN(C(=O)OC(C)(C)C)CC2)cc1	x	n	x	x	x
COc1ccc(-c2cccc(NS(=O)(=O)c3cc(C)ccc3OC)c2)nn1	x	n	x	x	x
CCN(Cc1ccccc1)S(=O)(=O)c1ccc(F)c(C(=O)Nc2cc(C(F)(F)F)ccc2Cl)c1	x	n	x	x	x
O=C1c2ccccc2-c2ccc(C(=O)N3CCCCC3)cc21	u	27µM	n	u	u
O=C(O)c1cc(/C=C/C(=O)c2cc(F)ccc2O)c2c(c1)COCO2	n	30µM	x	n	n
COc1cccc(/C=C2\SC(=S)N(N3CCOCC3)C2=O)c1OC	u	17µM	n	n	n
SMILES	ELG1 genotoxic	FLuc modulator	SMN2 splice enh	Rab9 promoter act	NPC1 promoter act
COc1cc(-c2noc(-c3ccc(N4CCCCC4)c([N+](=O)[O-])c3)n2)cc(OC)c1OC	x	16.9µM	x	x	x
Cc1cc(NC(=O)CSc2nc3c(sc4ccccc43)c(=O)n2CCCN2CCOCC2)n[nH]1	n	n	35.5µM	n	n
Cc1ccc(N(CN2C(=O)C3C4CCC(C4)C3C2=O)C(=O)c2ccco2)cc1 (stereo not drawn)	n	n	x	n	n
Cc1noc(C)c1CSc1nc2ccccc2[nH]1	u	n	n	n	n
Cc1ccc(C(=O)Nc2nccc(-c3cccs3)n2)cc1	n	13µM	n	n	n
Cc1cccc(OCC(=O)N2CCN(C(=O)Cc3ccccc3)CC2)c1	n	n	n	n	n
COc1ccc(OC)c(NC(=O)c2cccc(NC(=O)c3ccccc3)c2)c1	n	17µM	x	n	n
O=C(OCC(=O)c1ccc[nH]1)c1ccc2ccccc2n1	n	u	n	n	n
O=C(Nc1ncc(Cc2ccc(SC(F)F)cc2)s1)c1ccccc1	n	13µM	n	n	n
COc1ccc(C(=O)/C=C2/C(=O)Nc3ccccc32)cc1	u	2.4µM	x	n	n
O=C(COC(=O)c1cnccn1)c1ccc(C2CCCCC2)cc1	n	2.4µM	x	n	n
Cc1ccc(NC(=O)c2ccc(OCC3CCCO3)cc2)c(C)c1 (stereo not drawn)	n	u	u	u	n
O=C(/C=C/c1ccc(Cl)cc1Cl)c1nc2ccccc2[nH]1	n	0.24µM	n	n	n
CCOC(=O)C1(Cc2ccccc2)CCCN(C(=O)C=C(C)C)C1 (stereo not drawn)	u	17µM	x	3.5µM	u
O=C(Nc1ccn(Cc2ccccc2)n1)c1ccc2c(c1)OCO2	n	5.4µM	u	2.8µM	u
COc1ccc(NC(=O)CC2C(=O)N(c3cccc(OC)c3)C(=O)N2CCC(C)C)cc1 (stereo not drawn)	n	n	n	n	n
CC(OC(=O)c1ccccc1Oc1ccccc1)C(=O)NC1CC1 (stereo not drawn)	n	n	n	n	n
COc1cccc(C(=O)Nc2ccc(F)cc2F)c1	u	u	13µM	u	u
O=C(Nc1cccc(F)c1)N1CCCC2(CCN(C(=O)c3cccc(F)c3)CC2)C1	x	x	n	x	x
CCOC(=O)N1N=C(c2ccc(C)cc2)CC1(O)C(F)(F)F (stereo not drawn)	u	5.4µM	n	0.71µM	0.89µM
CCOc1ccc(Cn2nnc3c(=O)[nH]c(C4CCN(C(=O)c5ccccc5)CC4)nc32)cc1	x	n	n	x	x
c1ccc(-n2ncc3c(NCCN4CCOCC4)ncnc32)cc1	13µM	u	x	n	u
O=C(O)c1cc(N(Cc2ccccc2O)Cc2cc(O)ccc2O)ccc1O	x	x	n	x	x
O=C(O)c1cc(/C=C/c2ccc(N3CCOCC3)c([N+](=O)[O-])c2)nc2ccccc12	u	1.2µM	x	u	u
Clc1ccccc1Sc1cnc2ccccc2n1	n	u	n	n	n
COc1ccc(C(=O)/C=C/c2ccc(OC3CSC3)cc2)cc1OC	n	u	n	n	n
Cc1cc2[nH]c(=O)cc(-c3ccccc3)n2n1	u	9.53µM	x	u	u
c1ccc(-c2nnn(CCN3CCCCC3)n2)cc1	x	x	n[9.22 µM]	x	x
CCn1c(-c2cccnc2Cl)nc2cc(Cl)c(Cl)cc21	n	u	n	n	n
COc1ccccc1CNc1cc(-c2cccc(NS(C)(=O)=O)c2)ncn1	x	x	n	x	x
